Among the data in PubChem BioAssay (EPA / NIEHS) are outcome and AC50 values, retold here.

Each structure is given as a SMILES string. Records with an inconclusive call do not appear. Calls of active or inactive are those of the source. Rule for the calls: active = hit-call score of the fitted dose curve at least 0.9, where 1 is the maximum; inconclusive = response in the unintended direction; inactive = score below 0.9.

The test deals with Retinoic acid receptor RXR-alpha (Homo sapiens) (UniProt P19793). Briefly: ATG_RXRa_TRANS: Attagene TRANS-FACTORIAL HepG2 Assay for human Retinoid X Receptor alpha (RXRa) (AID 2283012). How it is done: ATG_TRANS is a cell-based, multiplexed-readout assay that uses HepG2, a human liver cell line, with measurements taken at 24 hours after chemical dosing in a 24-well plate.ATG_RXRa_TRANS is one of 30 assay component(s) measured or calculated from the ATG_TRANS assay. It is designed to make measurements of mRNA induction, a form of inducible reporter, as detected with fluorescence intensity signals by Reverse transcription polymerase chain reaction (RT-PCR) and Capillary electrophoresis technology.Data from the assay component ATG_RXRa_TRANS was analyzed into 1 assay endpoint. This assay endpoint, ATG_RXRa_TRANS, was analyzed in the positive analysis fitting direction relative to DMSO as the negative control and baseline of activity. Using a type of inducible reporter, measures of mRNA for gain-of-signal activity can be used to understand the reporter gene at the transcription factor-level as they relate to the gene RXRA. Furthermore, this assay endpoint can be referred to as a primary readout, because this assay has produced multiple assay endpoints where this one serves a reporter gene function. To generalize the intended target to other relatable targets, this assay endpoint is annotated to the nuclear receptor intended target family, where the subfamily is non-steroidal.
Retinoic acid receptor RXR-alpha (Homo sapiens), sequence (P19793 whole entry, looked up): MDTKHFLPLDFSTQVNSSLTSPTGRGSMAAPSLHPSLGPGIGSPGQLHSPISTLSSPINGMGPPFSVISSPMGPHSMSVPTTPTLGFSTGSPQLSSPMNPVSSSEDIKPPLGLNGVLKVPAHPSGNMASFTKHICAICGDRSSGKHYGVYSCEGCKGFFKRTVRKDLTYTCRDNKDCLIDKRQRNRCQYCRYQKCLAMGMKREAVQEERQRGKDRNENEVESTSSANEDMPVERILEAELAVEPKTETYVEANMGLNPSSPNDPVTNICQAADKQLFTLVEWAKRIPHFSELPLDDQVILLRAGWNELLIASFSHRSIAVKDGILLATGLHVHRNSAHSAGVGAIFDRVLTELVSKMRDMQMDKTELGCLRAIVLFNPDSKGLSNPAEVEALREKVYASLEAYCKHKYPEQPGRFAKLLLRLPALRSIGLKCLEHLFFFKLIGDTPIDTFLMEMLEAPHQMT
Human liver HepG2 cells are transiently transfected with multiple reporter transcription units (MRTUs) in 6-well plates using FuGene 6 reagent (Roche; 3 ml FuGene/1 mg DNA). The MRTU constructs are regulated by a cis-regulating element (promoter). […] A major difference between the CIS and TRANS system is that in CIS activities of endogenous TFs are measured, whereas the TRANS assay evaluates changes in activities of exogenous, chimeric NR-Gal4 proteins. […] At the end of 24 hour incubation, total RNA was isolated using TriZol reagent (Invitrogen). The isolated RNA is then reverse-transcribed using oligo(dT) primer and Mo-MLV reverse transcriptase (Invitrogen) with DNAse I (Ambion) treatment for 30 min. The one-tenth of the produced cDNA was amplified by PCR using Taq DNA polymerase (Invitrogen) and two reporter sequence-specific primers. The PCR products were fluorescently labeled by primer extension with 6-arboxyfluorescein (6-FAM) 5'-labeled reporter sequence-specific primer (2 min at 95 C, 20 s at 68 C and 10 min at 72 C) and these products were digested with 5U of HpaI (New England Biolabs) for 2h at 37 C. The fragments were purified using Qiaquick PCR columns (Qiagen), analyzed on an ABI 3130xL genetic analyzer (Applied Biosystems) with peak positions identified by using a set of X-rhodamine (ROX)-labeled MapMarker1000 molecular weight standards (BioVentures). The raw capillary electrophoresis data was processed using Attagraph software (Attagene).
As for `O=[N+]([O-])c1cc([N+](=O)[O-])c2ccccc2c1`, the outcome was inactive.

For the compound `C=CC(=O)OCCO`, the result was inactive.

As to `CCCC=NO`, the compound was classed as inactive.

As to `C=CC(=O)OCC(CC)CCCC` (stereo not given), the call was inactive.

Regarding `COc1ncc(F)c2nc(S(=O)(=O)Nc3c(F)cccc3F)nn12`, the compound was called inactive.

In the case of `Cc1ccc(OP(=O)(Oc2ccc(C)cc2)Oc2ccc(C)cc2)cc1` (tested in a mixture with another compound), the outcome was inactive.

As for `CC1CCCC1.[C-]#[O+].[C-]#[O+].[C-]#[O+].[Mn]`, the result was inactive.

Consider `COc1ccc(CO)cc1`, for which the compound was called inactive.

As to `c1cc(OCC2CO2)ccc1Cc1ccc(OCC2CO2)cc1` (stereo not given), the outcome was inactive.

Regarding `CCC(C)c1cc([N+](=O)[O-])cc([N+](=O)[O-])c1OC(=O)C=C(C)C` (stereo not given), the outcome was inactive.

Regarding `O=[N+]([O-])O.O=[N+]([O-])O.[Cd]`, the result was inactive.

`NNc1ccccc1`: the call was inactive.

As to `C=CCc1ccc(OC(=O)Cc2ccccc2)c(OC)c1`, the call was inactive.

On to `CC(C)c1ccc(O)cc1`, for which the compound was called inactive.

Consider `N#CCCCl`, for which the result was inactive.

Take `CCN(CC)C(=S)S`: the result was inactive.

Consider `CNC(=O)Oc1cc(C)c(SC)c(C)c1`, for which the compound was called inactive.

For `O=C(O)CCCc1ccc(N(CCCl)CCCl)cc1`, the compound was called inactive.

With `O=[N+]([O-])c1ccc(Cl)cc1`, the compound was classed as inactive.

`C[N+](C)=CCl`: the result was inactive.

With `C[C@]12CC[C@H](O)C[C@H]1CC[C@@H]1[C@@H]2C[C@@H](O)[C@]2(C)[C@@H](C3=CC(=O)OC3)CC[C@]12O`, the compound was classed as inactive.

Consider `C[C@]12CCC(=O)C(O)=C1CC[C@@H]1[C@@H]2CC[C@]2(C)C(=O)CC[C@@H]12`, for which the outcome was inactive.

Take `C[C@]12CC[C@H]3[C@@H](CC[C@@]45O[C@@H]4C(O)=C(C#N)C[C@]35C)[C@@H]1CC[C@@H]2O`: the compound was classed as inactive.

As to `CCC(=O)c1ccc(Cl)cc1`, the compound was classed as inactive.

Turning to `O=C(O)c1cc[c]([Hg][Cl])cc1`, the call was inactive.

With `C=CC(=O)OCCCCOC(=O)C=C`, the compound was called inactive.

For `O=C1Nc2ccc(Cl)cc2C(c2ccccc2)=NC1O` (stereo not given), the result was inactive.

Turning to `O=C1C=CC(=O)C=C1`, the compound was called inactive.

Consider `CCOC(=O)N(C)N=O`, for which the compound was classed as inactive.

Turning to `Nc1ccccc1C(=O)OCCc1ccccc1`, the outcome was inactive.

Consider `COCC(=O)N(c1c(C)cccc1C)N1CCOC1=O`, for which the call was inactive.

As to `[Cl-].[Cl-].[Cl-].[Yb+3]`, the result was inactive.

Regarding `CC(C)(c1cc(Cl)c(O)c(Cl)c1)c1cc(Cl)c(O)c(Cl)c1`, the compound was classed as inactive.

In the case of `O=CNC(N1CCN(C(NC=O)C(Cl)(Cl)Cl)CC1)C(Cl)(Cl)Cl` (stereo not given), the result was inactive.

For the compound `N#CC(c1ccccc1)c1ccccc1`, the compound was called inactive.

For the compound `CC(=O)c1cc2c(cc1C)C(C)(C)C(C)CC2(C)C` (stereo not given), the half-maximal activity concentration (AC50) is 22.8 µM (active).

For the compound `CC(=O)/C=C/c1ccccc1`, the compound was classed as inactive.

Consider `O=C(O)CCl`, for which the call was inactive.

With `CC(=O)C=Cc1ccccc1`, the call was inactive.

Take `CCc1cc(C)cc(CC)c1-c1c(OC(=O)C(C)(C)C)n2n(c1=O)CCOCC2`: the outcome was inactive.

By AC50 is commonly meant the midpoint of the concentration-response curve, whichever way the signal moves.
